From PubChem
Sampled rows, rich in hits. Any-hit rate of the full collection: about 2.4%.
D2 antagonist = HTS Assay for Allosteric Antagonists of the Human D2 Dopamine Receptor: Primary Screen for Antagonists | D(2) dopamine receptor (Homo sapiens), P14416 | HEK293 TREx D2 cells, calcium flux, dopamine EC80 | inhibition, % at 10 µM | 340,000 compounds, 2% hits; in the data active = inhibition above about 30%; inactive = below that, where a call was filed; also: 0% is about no effect
Target sequence (P14416 whole entry, looked up): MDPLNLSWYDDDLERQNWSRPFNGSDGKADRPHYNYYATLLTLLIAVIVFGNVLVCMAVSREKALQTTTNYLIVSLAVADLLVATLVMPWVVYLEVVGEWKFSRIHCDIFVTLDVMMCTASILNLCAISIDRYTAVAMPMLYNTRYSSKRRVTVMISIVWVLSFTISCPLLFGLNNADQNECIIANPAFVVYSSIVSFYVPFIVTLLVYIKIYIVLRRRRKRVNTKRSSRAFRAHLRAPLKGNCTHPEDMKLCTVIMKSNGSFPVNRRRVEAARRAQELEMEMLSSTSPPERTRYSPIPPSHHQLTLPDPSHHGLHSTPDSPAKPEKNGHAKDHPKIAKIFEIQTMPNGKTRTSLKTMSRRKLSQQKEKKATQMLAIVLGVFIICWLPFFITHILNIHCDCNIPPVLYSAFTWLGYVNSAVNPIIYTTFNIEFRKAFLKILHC
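Calcium flux kinetic readout in an inducible HEK293 TREx D2 line plated overnight at 30 C. After 180 s compound exposure, an EC80 dopamine challenge follows with another 180 s kinetic read to detect antagonism.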
D2 ag-1 = HTS Assay for Allosteric Agonists of the Human D2 Dopamine Receptor: Primary Screen for Agonists; D(2) dopamine receptor (Homo sapiens), P14416; HEK293 T-REx D2 cells, calcium flux agonist mode; activation, % at 2 µM; 340,000 compounds, 0.53% hits; AID 485358, 2010;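 active = activation over 3 SD above normal in the single-dose calcium agonist read, cut at about 30% in these data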; also: 0% is about no effect
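Calcium-flux readout, 1 cycle/sec over 180 s following compound pin transfer, in inducible HEK293 Trex D2 cells (force-coupled); dopamine controls included. Positive calcium responses during this window marked compounds as potential agonists.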
D2 PAM-1 = HTS Assay for Positive Allosteric Modulators of the Human D2 Dopamine Receptor: Primary Screen for Potentiators; D(2) dopamine receptor (Homo sapiens), P14416; HEK293 T-REx D2, calcium flux, EC20 dopamine potentiation; potentiation, % at 10 µM; 340,000 compounds, 0.34% hits;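 active = potentiation over 3 SD above the plate norm, cut at about 30% in these data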; also: 0% is about no effect
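Using a no-wash calcium dye in inducible, force-coupled HEK293 Trex cells expressing D2, we tracked fluorescence each second for 180 s after compound, then for 180 s after EC20 dopamine to detect augmented signalling.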
D2 PAM-2 = Beta-Arrestin HTS for Positive Allosteric Modulators of the Human D2 Dopamine Receptor: Potentiators. D(2) dopamine receptor (Homo sapiens), P14416. DiscoveRx D2 beta-arrestin cells, luminescence, 90 min; 100% = 57 uM dopamine signal. potentiation, % (no concentration beside the values). 360,000 compounds, 0.23% hits; in the data active = potentiation above about 50%; inconclusive = mostly about 30% to 49%
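PathHunter D2 cells, attached overnight at 37 deg C, received compound in DMSO plus dopamine at EC20 (50 nM final) for 90 min at 37 deg C. Beta-arrestin recruitment was read as luminescence after 1 h with detection reagent at ambient temperature.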
D2 ag-2 = Beta-Arrestin HTS for Positive Allosteric Modulators of the Human D2 Dopamine Receptor: Agonists. activation, % (test concentration not listed). DiscoveRx PathHunter D2 beta-arrestin, luminescence, 90 min; 100% = 57 uM dopamine signal. 360,000 compounds, 0.084% hits. D(2) dopamine receptor (Homo sapiens), P14416. AID 624465, 2012; in the data active = activation above about 40%; inconclusive = between about 15% and that limit
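DiscoveRx PathHunter D2 beta-arrestin cells (2,100/well) attached overnight, then compound-stimulated 90 min at 37 C in HBSS/10 mM HEPES/0.1% Tween-20 buffer; beta-galactosidase complementation read by luminescence after 1 h at ambient temperature. Dopamine 57 uM final (EC100) as control.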
Numbers without * were called inactive; u = inconclusive; x = no result given.

SMILES | D2 antagonist | D2 ag-1 | D2 PAM-1 | D2 PAM-2 | D2 ag-2
Cc1ccc(S(=O)(=O)c2cnc(SCC(=O)Nc3cccc(Cl)c3)nc2N)cc1C | x | -1 | 11 | x | x
Cc1ccc(S(=O)(=O)CCC(=O)O)cc1C | 36* | 0 | -2 | -5 | 2
O=C(OC(c1ccccc1)c1nccc2ccccc12)c1cc([N+](=O)[O-])cc([N+](=O)[O-])c1 (centres undefined) | 3 | -1 | 11 | 81* | u
O=C(NCCn1cc(SCc2ccc(F)cc2)c2ccccc21)c1cccs1 | x | 0 | 0 | x | x
COc1ccc(C[C@@H]2CN3C(=NC[C@@H]3Cc3ccc(O)cc3)N2C[C@H](C)NC(=O)CCC2CCCCC2)cc1 | -34 | -2 | -6 | -31 | -3
Oc1ccc(-c2nc(-c3ccc(O)c(O)c3)cs2)cc1 | -5 | 3 | -5 | 50* | 14
Cc1ccc(C(=O)OCc2nnc(-c3ccccc3)o2)o1 | 17 | 1 | 32* | 6 | -3
Cc1c(Br)c([N+](=O)[O-])nn1CC(=O)N1CCCc2ccccc21 | 11 | 0 | 34* | -11 | -4
O=C(N/N=C/C=C/c1cccc([N+](=O)[O-])c1)c1ccncc1 | 3 | -1 | -9 | -2 | 1
CCN(CC)C(=O)Cn1c(SCCOc2ccc(Cl)cc2)nc2ccccc21 | x | 11 | -2 | x | x
CCOc1ccc(OCC)c(NC(=O)C(NS(=O)(=O)c2ccc(Br)s2)c2ccccc2)c1 (centres undefined) | x | x | -1 | x | x
Fc1ccc(N2CCN(Cc3cn[nH]c3-c3ccccc3)CC2)cc1 | -4 | 6 | -14 | -15 | 1
COc1ccc(-c2cn(-c3ccc(C)cc3)c(S(=O)(=O)CC(=O)Nc3ccccc3)n2)cc1 | x | 0 | -2 | x | x
COc1ccc(NC(=O)N2CCCC(C(=O)NC(C)C)C2)cc1 (centres undefined) | 33* | 0 | -3 | 4 | -1
N/C(Cc1ccc(Cl)c(Cl)c1)=N\OC(=O)c1ccc(Br)o1 | 2 | 1 | -11 | 60* | u
CC1CCCCC1Nc1ncnc2sccc12 (centres undefined) | 36* | 0 | 14 | -6 | 6
COc1ccc(Cn2c(=O)c3ccccc3n3c(-c4ccc(C)cc4)nnc23)cc1 | x | -1 | -5 | x | x
CCCCN1C(=O)C2C(C(=O)Nc3cccc(OC)c3)C3C=CC2(O3)C1C(=O)NC1CCCCC1C (centres undefined) | 36* | 0 | 3 | -14 | 0
C=CCc1ccc(OCCCNCc2ccccc2)c(OC)c1 | 62* | 0 | -31 | -79 | -1
COc1ccc(Nc2ncnc3c2nc2n3CCCCC2)cc1 | x | -1 | 5 | x | x
COc1ccccc1N1C(=O)CC(c2ccccc2)CC1=O | 5 | 2 | 12 | -13 | -4
COCC(=O)N(Cc1nc2sc(C)c(C)c2c(=O)[nH]1)C1CCCCC1 | 31* | -2 | 12 | -5 | -4
CN1CCN(C(=O)CCN2C(=O)/C(=C/c3cccc(Br)c3)SC2=S)CC1 | 31* | 0 | 3 | -8 | -3
CC(CNC(=O)c1cnn(-c2ccc(F)cc2)c1-n1cccc1)c1ccccc1 (centres undefined) | x | 1 | -4 | x | x
CCOC(=O)c1c(CN2CCCCC2)n(C)c2cc(Br)c(O)c(CN(C)C)c12 | 60* | 0 | -33 | -6 | -5
SMILES | D2 antagonist | D2 ag-1 | D2 PAM-1 | D2 PAM-2 | D2 ag-2
CCC(Sc1nc2nccnc2c(=O)n1Cc1ccc(F)cc1)C(=O)NC1CCCCC1 (centres undefined) | x | -1 | 5 | x | x
CCCCNC(=O)N1CCOCCOCCN(C(=O)NCCCC)CCOCCOCC1 | 32* | 3 | x | 5 | -1
CC(C)CN(C(=O)Cn1nnc(-c2ccc(Cl)cc2)n1)C1CCS(=O)(=O)C1 (centres undefined) | x | x | x | -16 | -5
Cc1ccc(C)c(NS(=O)(=O)c2ccc3c(c2)n(C)c(=O)n3C)c1 | x | -1 | 16 | x | x
COc1ccc(-c2cn3cccnc3n2)cc1NC(=O)Nc1cc(C)ccc1C | x | 0 | -23 | x | x
O=c1c2c([N+](=O)[O-])cc([N+](=O)[O-])cc2sn1-c1ccc(Br)cc1 | 7 | 1 | -2 | 61* | 11
O=C(NCc1ccccc1)c1ccc(-c2ccccc2F)o1 | 24 | -2 | 32* | -17 | -3
